Measured values as given in PubChem BioAssay (NCATS).
Values joined by “and” are separate entries in the source; they are usually repeats but may differ in a detail not shown here. Equal entries are not always repeated. Values without a mark were called inactive. Inconclusive results are not listed. Entries that show only a call come without a potency. Active and inactive are the calls of the source. Unless noted, calls come from the whole dose curve; as a rule, active = well fitted curve in the direction sought with a large enough effect; inconclusive = small, poorly fitted or top-dose-only effect, or another doubt; inactive = no such curve, though single readings can be large; an effect the other way counts as inactive or inconclusive.

Legend:
[1] = Cellular Toxicity (caspase-3) HepG2 (AID 654); conditions: HepG2 caspase-3 activation, luminescence; series mostly up to 92.2 µM;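 note: cells exposed to compound for 16 hours before reading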
Procedure, shortened: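 Caspase 3/7 activation is measured as a luminescence increase (aminoluciferin substrate) after 16 h compound exposure of human hepatocarcinoma HepG2 cells. AC50 values are Hill fits, scaled between DMSO baseline and 100 uM tamoxifen stimulation.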

[2] = Cellular Toxicity (caspase-3) HUV-EC-C (AID 656); conditions: HUV-EC-C cells, caspase-3 activation (apoptosis); series mostly up to 92.2 µM
Procedure, shortened: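 HUV-EC-C endothelial cells, 1000/well, were pre-incubated 5 hr at 37°C, then exposed to compounds for 16 hr at 37°C. Caspase-Glo 3/7 luminescence was read after 20 min at room temperature. AC50 came from Hill fits, normalized to DMSO and 100 uM tamoxifen.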

[3] = Cellular Toxicity (caspase-3) SHSY5Y (AID 657); conditions: SH-SY5Y caspase-3 activation; series mostly up to 91.7 µM
Procedure, shortened: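 SH-SY5Y human neuroblastoma cells (1500/well) were treated with compounds for 16 h at 37 °C, then Caspase-Glo 3/7 luminescence was read after 1 h at room temperature. Data normalized to DMSO and 10 uM staurosporine; AC50 from Hill fits.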

[4] = Cellular Toxicity (caspase-3) BJ (AID 658); conditions: BJ fibroblasts, luminescence; Potency: caspase-3 activation; series mostly up to 91.7 µM
Procedure, shortened: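 Plated BJ cells (1000/well) rested 5 hr, received compound for 16 hr at 37 °C, then Caspase-Glo 3/7 reagent for 1 hr at room temperature before luminescence reading.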

[5] = Cellular Toxicity (caspase-3) MRC-5 (AID 659); conditions: MRC-5 cells, luminescence, normalized: DMSO 0%, 10 µM staurosporine 100%; series mostly up to 91.7 µM
Procedure, shortened: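 Apoptosis readout in MRC-5 cells: luciferase light generated after caspase 3/7 cleaves a peptide-aminoluciferin substrate, measured post 16 hr compound incubation at 37 °C.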

[6] = Cellular Toxicity (caspase-3) Mesangial (AID 660); conditions: mesangial cells, normalized: DMSO 0%, 100 µM tamoxifen 100%; series mostly up to 91.7 µM;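 note: combined caspase 3 and 7 activity read by Caspase-Glo luminescence; cells exposed to compound for 16 h before the caspase read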
Procedure, shortened: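 Caspase 3/7 activation measured by Caspase-Glo 3/7 luminescence (20 min, room temperature) following 16 h exposure of mesangial cells (1000/well); AC50 from Hill-equation fit, normalized to DMSO and 100 uM tamoxifen.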

[7] = Cellular Toxicity (caspase-3) SK-N-SH (AID 661); conditions: SK-N-SH caspase-3 activation, qHTS, DMSO as zero, staurosporine as full; series mostly up to 91.7 µM
Procedure, shortened: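 Caspase 3/7 activation was read by luminogenic substrate cleavage after 16 hour treatment of SK-N-SH cells. Signal was scaled between DMSO and 10 uM staurosporine, and concentration-response data were fitted with the Hill equation for AC50.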

[8] = Cellular Toxicity (caspase-3) H-4-II-E (AID 663); conditions: H-4-II-E rat hepatoma; Potency: caspase-3 activation; series mostly up to 92.2 µM;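 note: cells exposed to compound for 16 hr before readout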
Procedure, shortened: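 Caspase 3/7 activation measured in H-4-II-E cells in complete culture medium after 16 hr treatment at 37 °C, using luciferase-coupled substrate readout; AC50 values come from Hill-equation fits of normalized concentration-response data.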

[9] = Cellular Toxicity (caspase-3) N2a (AID 665); conditions: N2a cells, luminescence, normalized: DMSO 0%, 10 µM staurosporine 100%; series mostly up to 92.2 µM;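 note: compound exposure lasted 16 h at 37 °C before readout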
Procedure, shortened: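 Caspase-3/7 activation measured as luminescence from Caspase-Glo reagent (1 h, room temperature) after 16 h compound exposure of mouse N2a cells. AC50 values from Hill-equation concentration-response, scaled between DMSO and 10 uM staurosporine.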

[10] = Cellular Toxicity (caspase-3) NIH 3T3 (AID 666); conditions: NIH 3T3 caspase-3 activation, apoptosis/toxicity, 0% DMSO, 100% is 100 µM tamoxifen; series mostly up to 92.2 µM;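 note: caspase signal read after 16 h compound exposure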
Procedure, shortened: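 Caspase-Glo 3/7 luminescence reported caspase activation in 1000 NIH 3T3 cells/well after 16 h compound exposure at 37 C. DMSO set basal and 100 uM tamoxifen set 100% stimulation; concentration-response modeled with the Hill equation for AC50.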

[11] = Cellular Toxicity (caspase-3) Renal Proximal Tubule (AID 667); conditions: renal proximal tubule cells, primary cells freshly taken from rat; Potency: caspase-3 activation; series mostly up to 91.7 µM;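 note: cells exposed to compound for 16 hours at 37 °C before detection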
Procedure, shortened: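 Primary rat proximal tubule cells, 1000/well, 5 h plating at 37 °C, then compound 16 h at 37 °C. Caspase-Glo 3/7 reagent, 1 h RT, luminescence. Normalized to DMSO (basal) and 10 uM staurosporine (100%); Hill-fit AC50.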

[12] = MultiTox-Fluor Cytotoxicity Assay - LYMP1-001 - Dead Cells (AID 946); conditions: LYMP1-001 lymphoblastoid cells, dead-cell protease fluorescence; series mostly up to 92.2 µM
Procedure, shortened: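 LYMP1-001 lymphoblastoid cells (2500/well) treated 16 h at 37 C. Dead-cell protease cleavage of bis-AAF-R110 read at Ex/Em 485/520. Normalized to DMSO and 15 uM tetraoctylammonium bromide; AC50 from Hill fits.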

[13] = Cell Viability - LYMP1-002 - Assay at 16 hr (AID 948); conditions: LYMP1-002 lymphoblastoid cell viability; series mostly up to 92.2 µM; note: potency is the fitted concentration of half-maximal effect
Procedure, shortened: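 Human lymphoblastoid cells (LYMP1-002), 2500/well, were preincubated 5 hr at 37 C, then exposed to compounds for 16 hr at 37 C in complete medium. Cellular ATP was read by CellTiter-Glo luminescence after 30 min at room temperature; AC50 from Hill fits.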

[14] = MultiTox-Fluor Cytotoxicity Assay - LYMP1-003 - Dead Cells (AID 961); conditions: LYMP1-003 lymphoblastoid cells, dead-cell protease fluorescence; series mostly up to 92.2 µM; note: nearly all actives have a fitted effect of over 70% in size
Procedure, shortened: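 LYMP1-003 human lymphoblastoid cells (2500/well) exposed to compound 16 h at 37 C in complete medium; dead-cell protease read with bis-AAF-R110 fluorescence (Ex/Em 485/520) after 60 min at room temperature. Normalized to DMSO and 15 uM tetraoctylammonium bromide; AC50 from Hill fit.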

[15] = Cell Viability - LYMP1-003 - Assay at 24 hr (AID 963); conditions: LYMP1-003 lymphoblastoid cell viability; series mostly up to 92.2 µM; note: potency is the fitted concentration of half-maximal effect
Procedure, shortened: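 Concentration-response qHTS: ATP loss measured by CellTiter-Glo luminescence after 24 h compound exposure at 37 C. Cells were LYMP1-003 human lymphoblastoid, 2500 per well. AC50 derived via standard Hill equation modeling.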

[16] = Cell Viability - LYMP1-003 - Assay at 40 hr (AID 964); conditions: LYMP1-003 lymphoblastoid viability; series mostly up to 92.2 µM; note: nearly all actives have a fitted effect of over 60% in size; note: potency is the fitted concentration of half-maximal effect
Procedure, shortened: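 Viability is taken as cellular ATP, read by CellTiter-Glo luminescence after 40 h of compound exposure at 37 C. Cells: human lymphoblastoid line LYMP1-003 at 2500/well; AC50 values derived by Hill-equation fitting of concentration-response data.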

[17] = target: Peroxisome proliferator-activated receptor alpha (Homo sapiens) (UniProt Q07869); assay: qHTS assay for small molecule agonists of the peroxisome proliferator-activated receptor alpha (PPARalpha) signaling pathway (AID 651778); conditions: PathHunter PPARalpha complementation, chemiluminescence, 6 h; max response: active compounds read high
Chain of Peroxisome proliferator-activated receptor alpha (Homo sapiens) (Q07869 whole entry, looked up): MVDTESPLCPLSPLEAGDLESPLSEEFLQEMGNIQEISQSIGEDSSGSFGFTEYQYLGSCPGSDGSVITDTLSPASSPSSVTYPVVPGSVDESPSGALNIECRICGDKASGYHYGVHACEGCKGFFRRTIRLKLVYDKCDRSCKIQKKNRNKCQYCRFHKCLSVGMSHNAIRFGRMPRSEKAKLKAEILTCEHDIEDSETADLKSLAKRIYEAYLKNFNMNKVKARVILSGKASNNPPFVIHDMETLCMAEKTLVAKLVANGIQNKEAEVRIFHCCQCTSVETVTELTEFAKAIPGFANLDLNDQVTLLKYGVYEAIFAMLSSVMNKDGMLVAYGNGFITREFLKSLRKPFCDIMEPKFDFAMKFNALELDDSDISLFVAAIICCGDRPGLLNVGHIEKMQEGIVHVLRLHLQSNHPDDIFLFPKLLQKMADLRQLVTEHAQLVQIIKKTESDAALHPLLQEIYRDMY
Procedure, shortened: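 Cells plated at 2,000/well and held overnight at 37 C, 5% CO2, then compound added by pin tool for 6 hr; after PathHunter detection reagent and 60 min at room temperature, chemiluminescence from enzyme complementation was read.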

[18] = qHTS assay for small molecule agonists of the antioxidant response element (ARE) signaling pathway measured by Nrf2-dependant transcriptional activity (AID 720636; active = well fitted curve in the direction sought with a large enough effect in the repeat runs; an effect the other way counts as inactive or inconclusive;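 note: HepG2 cells with an ARE-driven luciferase reporter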); conditions: ARE-luc HepG2, Nrf2 luciferase reporter, 16 h; series mostly up to 92.4 µM
Procedure, shortened: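 First, ARE-luc HepG2 cells attached for 6 hr at 37 C in 1% dialyzed FBS medium. Next, compound or DMSO was added and incubated 16 hr. Finally, ONE-Glo reagent was added and luminescence measured after 30 min.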

[19] = qHTS assay for small molecule antagonists of the retinoid-related orphan receptor gamma (ROR-gamma) signaling pathway - cell viability counter screen (AID 720652; active = well fitted curve in the direction sought with a large enough effect in the repeat runs; an effect the other way counts as inactive or inconclusive;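 note: compound exposure lasted 16 hr before ATP read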; note: potency is the fitted concentration of half-maximal effect); conditions: RORgamma reporter cell line viability counter screen; series mostly up to 92.2 µM
Procedure, shortened: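 Cytotoxicity counter screen: intracellular ATP (CellTiter-Glo luminescence) measured in the doxycycline-induced CHO RORE-luciferase reporter line after 16 hr compound exposure at 37 C, 5% CO2.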

[20] = qHTS assay for small molecule activators of the human pregnane X receptor (PXR) signaling pathway (AID 720659; call rule not given here); conditions: DPX-2 HepG2 CYP3A4-luciferase, 24 h; series mostly up to 92.3 µM

Row | Compound | Potency [1] | Potency [2] | Potency [3] | Potency [4] | outcome [5] | outcome [6] | outcome [7] | Potency [8] | outcome [9] | outcome [10] | Potency [11] | Potency [12] | Potency [13] | Potency [14] | Potency [15] | Potency [16] | max response [17] | Potency [18] | Potency [19] | outcome [20]
1 | N=C1C=CC(=C(c2ccc(N)cc2)c2ccc(N)cc2)C=C1 | inactive | inactive | inactive | inactive | inactive | inactive | inactive | inactive | inactive | inactive | inactive | inactive | 25.1 µM (active) | inactive | 15.8 µM (active) | 12.6 µM (active) | -9.83% | inactive | 18.8 µM (active) | inactive
2 | CC(CCC(=O)O)(c1ccc(O)cc1)c1ccc(O)cc1 | inactive | inactive | inactive | inactive | inactive | inactive | inactive | inactive | inactive | inactive | inactive | inactive | inactive | inactive | inactive | inactive | -9.77% and -1.13% | inactive | inactive | inactive
